Assay outcomes (PubChem BioAssay)
Many of the other results were omitted from the sample, so hits are more common in it than they were.
ST2 inh – inhibitors of human ST2 (IL1RL1) binding to IL-33 | Q01638 | hit rate 2.3% among 78,000 | inhibition, % for hits at 17 µM | AlphaLISA ST2-Fc/biotin-IL-33 interaction, 1 h; in the data active means inhibition above about 30%
Target sequence (Q01638 whole entry, looked up): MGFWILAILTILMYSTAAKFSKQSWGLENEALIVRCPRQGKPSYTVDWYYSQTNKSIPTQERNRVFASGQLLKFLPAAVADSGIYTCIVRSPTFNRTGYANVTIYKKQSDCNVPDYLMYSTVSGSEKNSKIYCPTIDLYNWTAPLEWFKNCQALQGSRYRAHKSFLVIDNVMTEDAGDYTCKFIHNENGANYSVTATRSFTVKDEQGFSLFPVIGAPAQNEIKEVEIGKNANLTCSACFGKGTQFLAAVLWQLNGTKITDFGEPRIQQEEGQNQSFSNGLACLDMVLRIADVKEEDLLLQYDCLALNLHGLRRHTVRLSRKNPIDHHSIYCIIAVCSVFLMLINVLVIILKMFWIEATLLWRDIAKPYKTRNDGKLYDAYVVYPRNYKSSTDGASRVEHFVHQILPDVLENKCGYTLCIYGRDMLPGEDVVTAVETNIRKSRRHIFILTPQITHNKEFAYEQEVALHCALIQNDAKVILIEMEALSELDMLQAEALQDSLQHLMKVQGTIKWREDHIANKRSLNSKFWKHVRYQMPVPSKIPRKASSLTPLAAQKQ
* hit, by the source's call; ! = not active in a repeat.

Results for O=C(NCCNC(=O)C12CC3CC(CC(C3)C1)C2)C12CC3CC(CC(C3)C1)C2 ?
ST2 inh: inactive

Results for Cn1c(=O)cc(SCC(=O)NCCCN2CCCC2=O)c2ccccc21 ?
ST2 inh: inactive

What do the screens show for `COC(=O)c1c[nH]n2c(=O)c(Cc3ccc(C)cc3)c(C)nc12`?
ST2 inh: inactive

What do the screens show for `O=C1c2c(O)ccc(O)c2C(=O)c2c(NCCNCCO)ccc(NCCNCCO)c21`?
ST2 inh: 82%*

Results for COc1ccc(CCNc2ncnc3sc(C(=O)NC[C@H]4C[C@@H]5C=C[C@H]4C5)c(C)c23)cc1OC ?
ST2 inh: inactive

Results for Cc1nn(C)cc1-c1ccnc(NCc2cc(-c3ccccc3)n(C)n2)n1 ?
ST2 inh: inactive

What do the screens show for `O=C(Nc1nc(-c2ccccn2)cs1)c1ccc(S(=O)(=O)N2CCOCC2)cc1`?
ST2 inh: inactive

How did O=C(NCc1cccs1)c1ccc(Cl)cc1[N+](=O)[O-] do in these assays?
ST2 inh: inactive

How did Cc1cc([N+](=O)[O-])nn1CCCC(=O)N1CCc2ccccc2C1 do in these assays?
ST2 inh: inactive

How did Cc1ccc(S(=O)(=O)N2CCC(C(=O)Nc3cc(C(F)(F)F)ccc3Cl)CC2)cc1 do in these assays?
ST2 inh: inactive

How did CCn1c(C(C)NC(=O)C(C)(C)C)nc2ccccc21 (configuration not stated) do in these assays?
ST2 inh: inactive

What do the screens show for `CCN(C(=O)c1ccccc1Br)c1ccccc1`?
ST2 inh: inactive

How did Cc1ccc(C(=O)NCCN(C)C)c(Cl)c1 do in these assays?
ST2 inh: inactive

What do the screens show for `Cc1cccc(C)c1Nc1c(-c2ccccc2)nc2cnccn12`?
ST2 inh: inactive

What do the screens show for `Cc1cc(Sc2nnnn2-c2ccccc2)nc2ccccc12`?
ST2 inh: inactive

Results for COc1cccc(C2C(=O)N(C3CCCCC3)CC(=O)N2Cc2ccco2)c1 (configuration not stated) ?
ST2 inh: inactive

Results for C=CCN1C(=O)NC(=O)/C(=C/c2ccc(OCc3ccccc3F)cc2)C1=O ?
ST2 inh: inactive

Results for CC1=C(C(=O)Nc2cccc(C)n2)C(c2ccc(Br)cc2)C2=C(CCCC2=O)N1 (configuration not stated) ?
ST2 inh: inactive

Results for COc1cccc2cc(-c3nc(-c4ccc(Cl)cc4)cs3)c(=O)oc12 ?
ST2 inh: inactive

How did COc1ccc(-c2cc(-c3ccccc3)nc(Br)c2C#N)cc1 do in these assays?
ST2 inh: inactive

What do the screens show for `COc1cccc(Cn2c(CNS(=O)(=O)c3ccc(Cl)cc3)nc3cccnc32)c1`?
ST2 inh: inactive

How did COc1ccccc1N1CCN(c2ncnc3sc(C(=O)O)c(C)c23)CC1 do in these assays?
ST2 inh: 40%*!

What do the screens show for `O=C1C=CC(=NOS(=O)(=O)c2ccc(Cl)cc2)C=C1`?
ST2 inh: 48%*

Results for CC(C)c1ccc(NS(=O)(=O)c2ccc3c(c2)NC(=O)CC(=O)N3)cc1 ?
ST2 inh: inactive

How did CC1=NN(c2ccccc2)C(=O)/C1=C/c1ccc(O)c(Br)c1 do in these assays?
ST2 inh: inactive

What do the screens show for `CC(C)c1cc(C2CCCN2C(=O)c2cnn3c2CCCC3)no1` (configuration not stated)?
ST2 inh: 32%*

Results for CC1=NN(c2ccc(F)cc2)C(=O)/C1=C/c1ccc(N(C)C)cc1 ?
ST2 inh: inactive

What do the screens show for `COCCN(Cc1cn(C)nc1-c1cccc(Cl)c1)C(C)C`?
ST2 inh: inactive

Results for O=C1OC(Nc2ccccc2Cl)c2ccccc21 (configuration not stated) ?
ST2 inh: inactive

Results for COc1ccc(Nc2nc3c(C)cccn3c(=O)c2C=NCc2ccccc2)cc1 ?
ST2 inh: 40%*

What do the screens show for `Cc1ccc(Cl)cc1N1C(=O)c2c(C)nc3ccccc3c2C1=O`?
ST2 inh: 31%*

How did COc1ccc(Nc2cc(C)nc(N3CCN(S(=O)(=O)c4ccc(C)cc4C)CC3)n2)cc1 do in these assays?
ST2 inh: inactive

What do the screens show for `CCOc1ccccc1CN1CCSCC1`?
ST2 inh: 31%*

Results for O=C(Nc1cccc(OC(=O)N2CCOCC2)c1)N1CCCCC1 ?
ST2 inh: inactive

Results for O=[N+]([O-])c1cc(Cl)ccc1NCCNCCO ?
ST2 inh: inactive

What do the screens show for `CCOc1ccc(S(=O)(=O)N=C2C=C(Nc3ccc(OC)cc3)C(=O)c3ccccc32)cc1`?
ST2 inh: 93%*

Results for COc1ccc(C(=O)N2CCCc3ccccc32)cc1 ?
ST2 inh: inactive

Results for CN1CCCc2cc(C(=O)N3CCCC(N(C)Cc4ccccc4)C3)ccc21 (configuration not stated) ?
ST2 inh: inactive

How did COc1cc(CN2CCN(c3ccccc3C)CC2)c([N+](=O)[O-])cc1OC do in these assays?
ST2 inh: inactive

How did COc1ccc(OC)c(N/C=C(\C#N)c2nc(-c3cc4ccccc4oc3=O)cs2)c1 do in these assays?
ST2 inh: 37%*

Results for COc1ccc(NC(=O)c2c(F)cccc2F)c([N+](=O)[O-])c1 ?
ST2 inh: inactive

Results for CC(NC(=O)CN1CCCCCCC1)c1nncn1C (configuration not stated) ?
ST2 inh: inactive

How did COc1ccc(Cl)cc1C(=O)Nc1ccc(Nc2nc(C)cc(Nc3ccccc3)n2)cc1 do in these assays?
ST2 inh: inactive

How did COc1ccc(-c2cn(-c3ccc(C)c(F)c3)c(=O)[nH]2)cc1 do in these assays?
ST2 inh: inactive

What do the screens show for `Cc1[nH]c2ccc(Cl)cc2c(=O)c1CN1CCN(C)CC1`?
ST2 inh: inactive

Results for O=C(CSCC(=O)c1ccc2c(c1)Cc1ccccc1-2)Nc1ccccc1 ?
ST2 inh: inactive

How did CC(C)(C)NC(=O)CC(c1ccccc1)c1cc(Br)ccc1O (configuration not stated) do in these assays?
ST2 inh: inactive

What do the screens show for `CCCS(=O)(=O)N1CCCC(C(=O)O)C1` (configuration not stated)?
ST2 inh: inactive

Results for COC(=O)c1ccccc1Sc1c(-c2ccccc2)nc2sccn12 ?
ST2 inh: inactive

Results for O=[N+]([O-])c1ccc(C2Nc3c(cccc3[N+](=O)[O-])C3C=CCC32)cc1 (configuration not stated) ?
ST2 inh: 45%*

Results for NC1CC(=O)N(Cc2cccc3ccccc23)C1 (configuration not stated) ?
ST2 inh: inactive

How did Cc1ccc(-c2nc(S(=O)(=O)c3ccc(C)cc3)c(N3CCOCC3)o2)cc1 do in these assays?
ST2 inh: inactive

What do the screens show for `O=C(O)c1ccc2nc3c(cc2c1)CCS3`?
ST2 inh: inactive

Results for CCOC(=O)c1ccc(CN(Cc2ccncc2)S(=O)(=O)c2ccc(C(C)(C)C)cc2)cc1 ?
ST2 inh: inactive

Results for CCCc1cc(NCC2CNCCOC2)nc(C)n1 (configuration not stated) ?
ST2 inh: inactive

What do the screens show for `CC(C)(C)c1ccc(OCC(O)CN2CCN(Cc3ccc4c(c3)OCO4)CC2)cc1` (configuration not stated)?
ST2 inh: inactive

How did CCOc1ccccc1CN1CCc2cc(OC)c(OC)cc2C1 do in these assays?
ST2 inh: inactive
